SMILES strings stand for the structures. Records with an inconclusive call do not appear. A number with no mark means an inactive call. Calls of active or inactive are those of the source. Calls follow the shape of the dose curve; as a rule, active = well fitted cell-killing curve with a large enough effect; inconclusive = small, poorly fitted or top-dose-only effect, or effect the other way; inactive = no such curve, though single readings can be large or run the other way.
% is scaled to controls: 0 for no effect and ±100 for the full control effect; potency is read from the fitted curve at half-maximal effect.

The test system of this assay is SW626. Put plainly: Confirmatory qHTS for gynecologic anti-cancer compounds from libraries of approved drugs and bioactive compounds. Also: nearly all actives have a fitted effect of over 55% in size. Conditions: gynecologic cancer cell panel viability, ATPlite luminescence, 48 h; series mostly up to 57.6 µM; activity change, negative = viability loss: at the top concentration. The essentials: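 ATPlite luminescence read-out of cell viability; IC50 from 11-point 1:3 titrations, 57.5 uM to 0.977 nM, 48 h compound exposure at 37 C, 5% CO2. Cells seeded at 1,000/well 16 h before dosing.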
In general terms: Quantitative high-throughput screening tests each substance at several concentrations.
With `CCCS(=O)c1ccc2nc(NC(=O)OC)[nH]c2c1` (stereo not given), the “activity change, negative = viability loss” value is -17.9%. The same measure, in the same setting: next, `O=C(Nc1cccnc1)N1CCC(Cc2cccc(Oc3ccc(C(F)(F)F)cn3)c2)CC1`: -11.9%.

For `Cc1csc(NC(=O)c2sc3nc4c(c(C(F)(F)F)c3c2N)CCC4)n1`, the Potency is 1.72 µM (active). Same read-out and setting: next, `CN(C)c1ccc2nc3ccc(=[N+](C)C)cc-3sc2c1`: 8.63 µM (active). For the compound `COc1cc(N2CCC(N)CC2)ccc1Nc1ncc(Cl)c(-c2c[nH]c3ccccc23)n1`, the Potency is 21.7 µM (active). Still for that read-out and setting: next, `CC[C@@]1(O)C(=O)OCc2c1cc1n(c2=O)Cc2c-1nc1ccccc1c2/C=N/OC(C)(C)C`: 0.217 µM (active); `N#CC1(c2cccc(C(=O)Nc3cc(Oc4ccc5nc(NC(=O)C6CC6)sc5n4)ccc3F)c2Cl)CC1`: 4.85 µM (active); `O=C(CCCCCCC(=O)Nc1ccccc1)NO`: 2.17 µM (active). With `Cc1cc(SCc2sc(-c3ccc(C(F)(F)F)cc3)nc2C)ccc1OCC(=O)O`, the “activity change, negative = viability loss” value is 2.54%. Same read-out and setting: the value for `C[C@@]1(C(=O)Nc2ccc(F)nc2)CCCN1c1nc(Nc2cc(C3CC3)[nH]n2)c2cccn2n1` was -16%; that for `Nc1ncn([C@@H]2O[C@H](CO)[C@@H](O)[C@H]2O)c(=O)n1` was 0.885%. On to `CC(Oc1cc(-n2cnc3ccc(CN4CCN(C)CC4)cc32)sc1C(N)=O)c1ccccc1C(F)(F)F` (stereo not given), for which the Potency was 24.3 µM (active).

`O=C(c1ccc(F)c(F)c1Nc1ccc(I)cc1F)N1CC(O)([C@@H]2CCCCN2)C1`: the Potency is 9.68 µM (active). The same measure, in the same setting: the value for `COc1cccc2c1C(=O)c1c(O)c3c(c(O)c1C2=O)C[C@@](O)(C(=O)CO)C[C@@H]3O[C@H]1C[C@H](N)[C@H](O[C@@H]2CCCCO2)[C@H](C)O1` was 7.69 µM (active). As to `CN(C[C@@H]1COCCO1)S(=O)(=O)Nc1ccc2ccc3ncc(-c4cnn(C)c4)cc3c(=O)c2c1`, the “activity change, negative = viability loss” value is 0.279%. Take `CCN(CC)CCNC(=O)c1c(C)[nH]c(/C=C2\C(=O)Nc3ccc(F)cc32)c1C`: the Potency was 22.4 µM (active). Still for that read-out and setting: the value for `Cc1nc(N)nc(N)c1-c1ccc(Cl)c(Cl)c1` was 3.85 µM (active); that for `O=C(/C=C/c1cccc(S(=O)(=O)Nc2ccccc2)c1)NO` was 1.33 µM (active). On to `Nc1nc(Cl)nc2c1ncn2C1OC(CO)C(O)C1F` (stereo not given), for which the “activity change, negative = viability loss” value is -18.5%. For `CCN1C[C@H](C)n2c(c(O)c3c(=O)n(Cc4ccc(F)c(Cl)c4)nc(C(=O)NC)c32)C1=O`, the “activity change, negative = viability loss” value is 7.26%. The same measure, in the same setting: next, `Cc1c(C)n(Cc2ccc(-c3ccccc3C(=O)O)cc2)c2ccc(C(=O)N[C@@H](C)c3ccc([N+](=O)[O-])cc3)cc12`: 30.1%.

As to `CCCCc1oc2ccccc2c1C(=O)c1cc(I)c(OCCN(CC)CC)c(I)c1`, the Potency is 79.4 µM (active). With `O=C(O)c1ccc(Nc2ncc3c(n2)-c2ccc(Cl)cc2C(c2c(F)cccc2F)=NC3)cc1`, the “activity change, negative = viability loss” value is -24.9%.

In the case of `Cc1cnc(Nc2ccc(F)cc2Cl)nc1-c1c[nH]c(C(=O)NC(CO)c2cccc(Cl)c2)c1` (stereo not given), the “activity change, negative = viability loss” value is -11.9%. Still for that read-out and setting: the value for `c1cc(N[C@@H]2CCNC2)nc(-c2cnc3ccc(-c4cn[nH]c4)cn23)c1` was 20.5%; that for `O=C(O)C1(Cc2cccc(Nc3nccs3)n2)CCC(Oc2cccc(Cl)c2F)CC1` (stereo not given) was -15.6%; that for `N=C(N)c1ccc(OCCCCCOc2ccc(C(=N)N)cc2)cc1` was -16%. Still for that read-out and setting: next, `CC(=O)O[C@H]1C(=O)[C@@]2(C)[C@H]([C@H](OC(=O)c3ccccc3)[C@]3(O)C[C@H](OC(=O)[C@H](O)[C@@H](NC(=O)c4ccccc4)c4ccccc4)C(C)=C1C3(C)C)[C@]1(OC(C)=O)CO[C@@H]1C[C@@H]2O`: -9.14% [at 10.7 µM]. As for `Cc1cnc(Nc2cccc(CN3CCOCC3)c2)nc1Nc1cccc(S(=O)(=O)NC(C)(C)C)c1`, the Potency was 24.3 µM (active). `CN(NC(=O)CC(=O)NN(C)C(=S)c1ccccc1)C(=S)c1ccccc1`: the Potency was 0.0968 µM (active).

These data come from PubChem BioAssay AID1345085 (National Center for Advancing Translational Sciences (NCATS), 2018).
